The structures appear in SMILES notation. About 79,000 compounds went through this panel and 15% of them were active in at least one assay; those are over-represented in the sample as a whole. Values without a mark were called inactive. Activity calls are given as the source filed them. Rule as the data show it: active = growth inhibition above about 70%; inactive = the rest.

The nature of test [1]: NCI Yeast Anticancer Drug Screen. Data for the rad50 strain (AID 155).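 Also: 0% = growth of vehicle-only cultures of the same strain.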 The following applies: S. cerevisiae rad50 strain growth inhibition, active compounds read high. The gist of the method:
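Cells are treated with compound, grown, and their growth is then scored against vehicle-only cultures of the same repair-deficient yeast strain.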

Test [2] is described as follows: NCI Yeast Anticancer Drug Screen. Data for the mec2-1 strain (AID 157). To be noted: S. cerevisiae mec2-1 strain, active compounds read high. In short, it runs like this:
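mec2-1 yeast strain, carrying an alteration in DNA damage repair or cell cycle control, was exposed to compounds; growth inhibition was measured relative to vehicle-treated controls.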

A short description of test [3]: NCI Yeast Anticancer Drug Screen. Data for the sgs1 mgt1 strain (AID 161).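 Also: 0% = growth of cultures given vehicle only.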 To be noted: S. cerevisiae sgs1 mgt1 strain, active compounds read high. In short, it runs like this: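 Growth of a repair-deficient yeast mutant was monitored after compound treatment and expressed as inhibition relative to vehicle-treated cultures.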
Test [4] in a line: NCI Yeast Anticancer Drug Screen. Data for the cln2 rad14 strain (AID 165).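 Also: 0% = growth equal to vehicle treated cultures.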 The following applies: S. cerevisiae cln2 rad14 strain, active compounds read high. The gist of the method:
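Yeast carrying cln2 and rad14 alterations (cell cycle control and DNA damage repair) were exposed to compounds. Growth inhibition was measured against vehicle-treated controls.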

Test [5] is described as follows: NCI Yeast Anticancer Drug Screen. Data for the bub3 strain (AID 167). To be noted: S. cerevisiae bub3 mutant strain, active compounds read high. In short, it runs like this:
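Part of a panel of yeast mutants defective in DNA damage repair or cell cycle regulation. Each strain is grown with compound, and inhibition is calculated relative to solvent-treated cultures.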

Test [6] can be described thus: NCI Yeast Anticancer Drug Screen. Data for the mlh1 rad18 strain (AID 175). The following applies: S. cerevisiae mlh1 rad18 strain growth inhibition, active compounds read high. The gist of the method:
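Growth inhibition of the yeast strain was measured after compound exposure and expressed relative to vehicle-treated controls. The strain carries defined defects in DNA damage repair.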

Where [7] appears, read: at 5.0 µM (retest, dose inferred, filed as 0.5).
[8] abbreviates: at 50.0 µM (retest, dose inferred, filed as 5.0).

Regarding `Nc1cc(=O)[nH]c(=S)[nH]1.[Pd]`, the growth inhibition in test [1] (setting [7]) is 0%; in test [1] (setting [8]), -4%; in test [1] (at 50.0 µM), 20%; in test [2] (setting [7]), 4%; in test [2] (setting [8]), 5%; in test [2] (at 50.0 µM), 18.6%. For the same compound, the growth inhibition was 5% in test [3] (setting [7]); 6% in test [3] (setting [8]); 13.3% in test [3] (at 50.0 µM); 0% in test [4] (setting [7]); 36% in test [4] (setting [8]); 71% (active) in test [4] (at 50.0 µM). The growth inhibition in test [5] (setting [7]) is 3%; in test [5] (setting [8]) it was 13%; in test [5] (at 50.0 µM) it was -4.45%; in test [6] (setting [7]), 0%; in test [6] (setting [8]), -4%; in test [6] (at 50.0 µM), 35.6%.

For `CCCCCCC(Sc1n[nH]c(=O)[nH]c1=O)C(=O)OCC` (stereo not given), the growth inhibition is 3% in test [1] (setting [7]); 76% (active) in test [1] (setting [8]); 61.5% in test [1] (at 50.0 µM); -1% in test [2] (setting [7]); 80% (active) in test [2] (setting [8]); 52.9% in test [2] (at 50.0 µM). For the same compound, the growth inhibition was 1% in test [3] (setting [7]); 88% (active) in test [3] (setting [8]); 77.6% (active) in test [3] (at 50.0 µM); 3% in test [4] (setting [7]); 83% (active) in test [4] (setting [8]); 52% in test [4] (at 50.0 µM). In addition, the growth inhibition was 2% in test [5] (setting [7]); 77% (active) in test [5] (setting [8]); 43.5% in test [5] (at 50.0 µM); -2% in test [6] (setting [7]); 89% (active) in test [6] (setting [8]); 61.1% in test [6] (at 50.0 µM).

Regarding `COc1ccc2c(c1)[n+]([O-])c(-c1ccc(Cl)cc1)c(N)[n+]2[O-]`, the growth inhibition is 33% in test [1] (setting [7]); 98% (active) in test [1] (setting [8]); 99.2% (active) in test [1] (at 50.0 µM); 29% in test [2] (setting [7]); 98% (active) in test [2] (setting [8]); 99.3% (active) in test [2] (at 50.0 µM). For the same compound, the growth inhibition is 39% in test [3] (setting [7]); 99% (active) in test [3] (setting [8]); 99.3% (active) in test [3] (at 50.0 µM); 46% in test [4] (setting [7]); 95% (active) in test [4] (setting [8]); 98.8% (active) in test [4] (at 50.0 µM). In addition, the growth inhibition in test [5] (setting [7]) is 80% (active); in test [5] (setting [8]), 99% (active); in test [5] (at 50.0 µM) it was 99.2% (active); in test [6] (setting [7]) it was 79% (active); in test [6] (setting [8]), 99% (active); in test [6] (at 50.0 µM), 99% (active).

For `COC(=O)C1(Cc2ccc(C)cc2)Cc2c(C)cccc2C1=O` (stereo not given), the growth inhibition is -2% in test [1] (setting [7]); 47% in test [1] (setting [8]); 70.3% (active) in test [1] (at 50.0 µM); -2% in test [2] (setting [7]); 35% in test [2] (setting [8]); 39.9% in test [2] (at 50.0 µM). For the same compound, the growth inhibition in test [3] (setting [7]) was 13%; in test [3] (setting [8]) it was 45%; in test [3] (at 50.0 µM), 75.8% (active); in test [4] (setting [7]), 6%; in test [4] (setting [8]) it was 32%; in test [4] (at 50.0 µM), 55.9%. For the same compound, the growth inhibition is 17% in test [5] (setting [7]); 71% (active) in test [5] (setting [8]); 75.2% (active) in test [5] (at 50.0 µM); -1% in test [6] (setting [7]); 54% in test [6] (setting [8]); 54.4% in test [6] (at 50.0 µM).

For `CC(O)c1c2ccccc2cc2ccccc12` (stereo not given), the growth inhibition is -17% in test [1] (setting [7]); 72% (active) in test [1] (setting [8]); 84.4% (active) in test [1] (at 50.0 µM); -7% in test [2] (setting [7]); 58% in test [2] (setting [8]); 39.3% in test [2] (at 50.0 µM). Besides, the growth inhibition is 1% in test [3] (setting [7]); 72% (active) in test [3] (setting [8]); 37.6% in test [3] (at 50.0 µM); -32% in test [4] (setting [7]); 50% in test [4] (setting [8]); 16.8% in test [4] (at 50.0 µM). In addition, the growth inhibition in test [5] (setting [7]) is -1%; in test [5] (setting [8]) it was 81% (active); in test [5] (at 50.0 µM) it was 50.5%; in test [6] (setting [7]), -13%; in test [6] (setting [8]), 85% (active); in test [6] (at 50.0 µM), 78.8% (active).

As for `Cc1ccc(C(c2ccc(N(C)C)cc2)c2ccc(N(C)C)cc2)cc1`, the growth inhibition in test [1] (setting [7]) was 97% (active); in test [1] (setting [8]), 89% (active); in test [1] (at 50.0 µM), 94.5% (active); in test [2] (setting [7]), 99% (active); in test [2] (setting [8]) it was 92% (active); in test [2] (at 50.0 µM), 94.7% (active). Further, the growth inhibition in test [3] (setting [7]) was 99% (active); in test [3] (setting [8]), 95% (active); in test [3] (at 50.0 µM), 93.8% (active); in test [4] (setting [7]), 78% (active); in test [4] (setting [8]) it was 69%; in test [4] (at 50.0 µM) it was 69%. In addition, the growth inhibition in test [5] (setting [7]) is 98% (active); in test [5] (setting [8]), 92% (active); in test [5] (at 50.0 µM) it was 94.7% (active); in test [6] (setting [7]), 98% (active); in test [6] (setting [8]), 92% (active); in test [6] (at 50.0 µM), 92.7% (active).

Regarding `COc1cc2c(cc1OC)NCC1COc3c(ccc(OC)c3OC)C1=N2` (stereo not given), the growth inhibition in test [1] (setting [7]) was 12%; in test [1] (setting [8]) it was 14%; in test [1] (at 50.0 µM), -44.9%; in test [2] (setting [7]), 14%; in test [2] (setting [8]), 8%; in test [2] (at 50.0 µM) it was -6.65%. The growth inhibition is 15% in test [3] (setting [7]); 17% in test [3] (setting [8]); -18.4% in test [3] (at 50.0 µM); 19% in test [4] (setting [7]); 17% in test [4] (setting [8]); 11.1% in test [4] (at 50.0 µM). Also, the growth inhibition was 17% in test [5] (setting [7]); 22% in test [5] (setting [8]); 16% in test [5] (at 50.0 µM); 12% in test [6] (setting [7]); 24% in test [6] (setting [8]); -37.8% in test [6] (at 50.0 µM).

For `C(=P(c1ccccc1)(c1ccccc1)c1ccccc1)[P+](c1ccccc1)(c1ccccc1)c1ccccc1`, the growth inhibition in test [1] (setting [7]) was 98% (active); in test [1] (setting [8]), 99% (active); in test [1] (at 50.0 µM) it was 99.3% (active); in test [2] (setting [7]), 99% (active); in test [2] (setting [8]), 100% (active); in test [2] (at 50.0 µM), 99.3% (active). Also, the growth inhibition in test [3] (setting [7]) was 99% (active); in test [3] (setting [8]), 99% (active); in test [3] (at 50.0 µM), 99.3% (active); in test [4] (setting [7]), 98% (active); in test [4] (setting [8]) it was 99% (active); in test [4] (at 50.0 µM) it was 98.7% (active). Further, the growth inhibition in test [5] (setting [7]) was 98% (active); in test [5] (setting [8]) it was 99% (active); in test [5] (at 50.0 µM), 99% (active); in test [6] (setting [7]), 99% (active); in test [6] (setting [8]), 99% (active); in test [6] (at 50.0 µM), 99.2% (active).

With `O=[N+]([O-])c1ccc(Cl)c(C(Nc2nncs2)Nc2nncs2)c1`, the growth inhibition is -2% in test [1] (setting [7]); 91% (active) in test [1] (setting [8]); 49.1% in test [1] (at 50.0 µM); 2% in test [2] (setting [7]); 70% (active) in test [2] (setting [8]); 23.9% in test [2] (at 50.0 µM). Also, the growth inhibition in test [3] (setting [7]) is -3%; in test [3] (setting [8]) it was 61%; in test [3] (at 50.0 µM) it was 61.7%; in test [4] (setting [7]), 18%; in test [4] (setting [8]), 84% (active); in test [4] (at 50.0 µM), 36.3%. The growth inhibition is -5% in test [5] (setting [7]); 92% (active) in test [5] (setting [8]); 20.4% in test [5] (at 50.0 µM); -13% in test [6] (setting [7]); 84% (active) in test [6] (setting [8]); 51.8% in test [6] (at 50.0 µM).

Turning to `CC(C)(C)c1cc(Nc2ccc([N+](=O)[O-])cc2[N+](=O)[O-])cc(C(C)(C)C)c1O`, the growth inhibition in test [1] (setting [7]) is 4%; in test [1] (setting [8]), 99% (active); in test [1] (at 50.0 µM), -14.9%; in test [2] (setting [7]) it was 7%; in test [2] (setting [8]), 100% (active); in test [2] (at 50.0 µM), 14.3%. Further, the growth inhibition in test [3] (setting [7]) was 6%; in test [3] (setting [8]), 99% (active); in test [3] (at 50.0 µM), 10.4%; in test [4] (setting [7]) it was -1%; in test [4] (setting [8]), 99% (active); in test [4] (at 50.0 µM) it was -45.6%. Moreover, the growth inhibition in test [5] (setting [7]) was 8%; in test [5] (setting [8]), 99% (active); in test [5] (at 50.0 µM), -0.9%; in test [6] (setting [7]), -1%; in test [6] (setting [8]), 99% (active); in test [6] (at 50.0 µM) it was 8.45%.
